Data taken from the supplement of paper PMC3334620.
Whole data set: some 33,000 sequences, median “E-score (-0.5 to 0.5)” near -0.035, cut for the highest 2% near 0.34. This is one part of a sample in which the highest values are shown more often than they occur.

target: T1, Mot3 (UniProt P54785); assay: PBM E-score (8-mer binding enrichment) (E-score (-0.5 to 0.5)); higher = stronger / more preferred TF binding; details: protein concentration: 200 nM; construct: GST-full length
T1 sequence: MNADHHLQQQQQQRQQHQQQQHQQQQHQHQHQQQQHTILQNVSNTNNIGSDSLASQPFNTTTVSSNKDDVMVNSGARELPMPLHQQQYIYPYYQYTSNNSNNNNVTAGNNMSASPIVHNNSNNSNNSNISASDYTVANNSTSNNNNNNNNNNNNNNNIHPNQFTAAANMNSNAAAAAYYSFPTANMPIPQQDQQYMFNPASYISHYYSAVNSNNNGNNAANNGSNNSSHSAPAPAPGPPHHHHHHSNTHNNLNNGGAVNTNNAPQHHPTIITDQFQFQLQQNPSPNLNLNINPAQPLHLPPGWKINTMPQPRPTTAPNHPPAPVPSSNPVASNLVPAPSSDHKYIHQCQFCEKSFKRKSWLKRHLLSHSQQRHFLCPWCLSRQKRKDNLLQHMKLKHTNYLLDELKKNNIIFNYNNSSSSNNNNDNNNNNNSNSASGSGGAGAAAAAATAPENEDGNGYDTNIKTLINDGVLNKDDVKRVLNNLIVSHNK
In short: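 Full-length yeast transcription factors or their DNA-binding domains, GST-tagged and expressed with PURExpress, were applied at about 100-200 nM to universal all-10-mer Agilent arrays. These arrays had been made double-stranded by primer extension on fresh or once-stripped slides. Detection used fluorescent anti-GST, normalisation used masliner, and E-scores for ungapped eight-base words pooled with reverse complements came from the Universal PBM Analysis Suite.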

Sequence | PBM E-score
ATGACACG | 0.384
CGTAGCCA | -0.208
ATAAAGCA | -0.12
ATACTGCC | -0.204
AGATGTTA | 0.158
GTAGGCAA | 0.49
ATTTGTAA | 0.244
AAGGAAAT | 0.426
AGGTTGTC | -0.0425
ATTGGAGA | -0.179
ACAAAGCA | 0.168
AACACACT | 0.22
GAACATGA | 0.238
ACCTGCTC | 0.166
GGACCGTA | -0.201
CATGTTTA | 0.371
GACTTGCC | 0.127
CGTAGCGA | -0.285
AAGTAAAG | 0.131
TCAAGACA | -0.0248
GCGCCAGC | 0.128
CGCTCAGA | 0.0235
AGCCTGAT | 0.183
CGAAGGCA | 0.476
GGGCACTA | 0.0732

Sequence | PBM E-score
ATACACTA | 0.124
CGTACATA | 0.305
CCATGATA | -0.147
TCCTGTAA | 0.338
GCATTAGA | -0.0607
CTACACAG | 0.348
GACCAATC | -0.039
AGTGCCGC | -0.373
GTATCGTA | 0.197
GATAGGCA | 0.473
GTAAGGAC | -0.194
ATAGGAAA | 0.429
AAGGTAGA | -0.0631
AGGCACAT | 0.49
GATAGGCC | 0.0586
CAGGCAAC | 0.489
TGATGTAA | 0.281
TAATGTAA | 0.354
CGCACGTA | 0.154
CAACATAA | 0.289
GTCGAGCA | -0.114
CAGACAAC | 0.00587
AGCGACTC | -0.134
GCTAACTA | 0.00452
ATTTAACA | 0.354

Sequence | PBM E-score
ACCAGGCC | -0.0646
CTCAGGCC | -0.129
AATGTAAG | 0.201
AAGTTTAA | 0.068
AGCTATAA | -0.0249
GCCAGCGC | -0.236
ATGAACAT | 0.252
ACGTACCG | 0.00315
CACAGGCC | 0.0987
GAAATTTA | 0.165
ATATGTAG | 0.202
ACATGAAC | 0.256
GACTTAGA | -0.164
GTGTAAAC | 0.387
AGGTACCG | 0.407
CTGTGGCC | -0.0368
ACTGTGCC | 0.265
CAGACACC | -0.0175
ATGACACA | 0.313
AAGCGCAG | -0.124
GTGAAGTA | 0.0411
ACCGGTAT | -0.135
TTAAGGAA | 0.398
GTGTGCAA | 0.128
CCAGGCAG | -0.119

Sequence | PBM E-score
GTCCGGAA | -0.0613
GAGGAGGC | -0.0566
TAATTATA | 0.206
GTAGGAAA | 0.429
CAAATCAG | -0.048
TGCTAAAA | 0.0711
TAAATGTA | 0.346
CTGTTTTA | 0.0859
ATGTTAAG | 0.37
GCCAGGAA | 0.124
CGCCCCCG | -0.351
AAACATGT | 0.374
GGCACGAC | 0.36
AACATGGA | 0.312
GGTACTCA | 0.0108
AGGTACGA | 0.346
AATCTACT | -0.0291
GGGCACGA | 0.163
ACGCCAAG | -0.0211
CCTGTGAA | 0.254
CACACGAA | 0.165
CGAGCGCC | -0.0813
CTGTTAAC | 0.199
GCGGTAAC | 0.063
CTACCTTA | 0.0561

Sequence | PBM E-score
GTCAGAGA | -0.242
CAGGTAAA | 0.383
ACCGAATC | -0.00094
ATCAGGCG | 0.0225
GGGAAACC | -0.00353
CTTCTAAC | -0.0665
AGGTAACT | 0.297
CCGCAAAC | -0.0792
TAGGAACA | 0.416
CCTGCAGG | 0.413
GCGTTACC | 0.0266
ACATGACA | 0.343
GAATTACA | 0.366
CGGCAACC | -0.0847
AACTTTCC | 0.0113
CCCTGGTC | -0.315
ACACGCTG | 0.256
CTACTCGA | 0.0146
ACACGGTC | 0.349
CAAAGGAC | -0.189
GACTGTGA | -0.0263
CTTGCCTA | 0.488
ATGCTATG | 0.19
CAGGCATA | 0.319
ACCGGCCG | -0.21

Sequence | PBM E-score
AGACAGAT | -0.0373
AGATAGTC | -0.0427
CTACACTC | 0.0954
CGCACCTA | -0.125
TAAGGTGA | -0.0657
CGCAGGCG | 0.17
AACCTGAC | -0.0317
AGAAGGCT | -0.0686
AAGAACGG | -0.266
ATAAGGCG | 0.0672
ACGCGCTG | 0.184
TACTTTGA | 0.0853
ACGGTTTG | -0.0879
CTAAGGTA | 0.226
CCAGACGG | -0.383
ATTAAGGA | 0.0441
TAGGGGGA | -0.264
ATCTTAAG | -0.14
GTACCTTA | 0.355
ATACCTAA | 0.071
GCGACGAA | -0.154
ACTATTAC | 0.25
ATTACAAG | 0.388
AACGACCG | -0.163
CGTAGCCC | -0.0561

Sequence | PBM E-score
GGGAACGA | -0.122
ACAGGCCT | 0.00325
GGAAGGCA | 0.482
ATATGCGC | 0.0367
CTAACATA | 0.156
CGCGTAAC | 0.225
AGGGCATC | -0.163
GGGTGTAA | 0.223
ACAATTCC | -0.0244
AACTTGCC | 0.204
AGATTACC | 0.157
ATGGAAAA | -0.0018
AGGCACTC | 0.481
GAATTACC | 0.0992
AGTGCCTA | 0.484
CGTGCCCC | 0.00946
CTTATGTC | 0.0522
ATTGCCTA | 0.482
ACATGTAG | 0.388
ATGTAGAA | 0.359
GAAAAGGC | 0.228
CAGCGAGG | -0.276
TACAGTCA | 0.191
ATGAGGCA | 0.364
